Test [1] can be described thus: qHTS assay for small molecules that induce genotoxicity in human embryonic kidney cells expressing luciferase-tagged ATAD5 (AID 651632). Also: nearly all actives have a fitted effect of over 15% in size. Summed up: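 DMSO vehicle served as the control. HEK293T reporter cells, 16 hr at 37C, then 30 min Amplite at room temperature; ATAD5 induction is measured as luciferase activity.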
A short description of test [2]: qHTS assay for small molecule agonists of the p53 signaling pathway - cell viability (AID 651633; calls by dose curve;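 also: p53RE-bla HCT reporter cells with a stable beta-lactamase p53 reporter; series mostly up to about 83 µM; nearly all actives have a fitted effect of over 30% in size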). Summed up: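 p53RE-bla cells were treated with compound for 16 hours at 37 C. Cytotoxicity was then measured as CellTiter-Glo luminescence after 30 min at room temperature.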
On the technique in general: In qHTS, concentration-response curves come from the screen itself.

Test [3] can be described thus: qHTS assay for small molecules that induce genotoxicity in human embryonic kidney cells expressing luciferase-tagged ATAD5 - cell viability (AID 651634; calls by dose curve; also: nearly all actives have a fitted effect of over 25% in size). Summed up:
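Here HEK293T cells with the ATAD5 luciferase reporter are incubated with test compounds for 15.5 hr, and cytotoxicity is then gauged by measuring protease activity in live cells using fluorescence.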

Test [4] is described as follows: qHTS assay for small molecule disruptors of the mitochondrial membrane potential - cell viability (AID 720634; calls by dose curve;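 also: human HepG2 liver cancer cells; series mostly up to about 83 µM; nearly all actives have a fitted effect of over 20% in size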). Summed up: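 Viability of HepG2 cells is scored from ATP content by luminescence; cells are exposed to compound for 1 hr at 37 C and 5% CO2, then dosed with m-MPI dye before the CellTiter-Glo reagent.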
The nature of test [5]: qHTS assay for small molecule disruptors of the mitochondrial membrane potential (AID 720635). Also: potency is read from the fitted curve at half-maximal effect. Summed up:
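HepG2 cells exposed to compound 1 hr at 37C, then Mito-MPS dye 30 min. Ratio read of aggregate (540/590 nm) versus monomer (490/535 nm) fluorescence.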

A short description of test [6]: qHTS assay to test for compound auto fluorescence at 590 nm (red) in HepG2 cells (AID 720674). Summed up:
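Seeding: 2,000 HepG2 cells/well, MEM/10% FBS, overnight 37 C. Dosing: compound vs DMSO. Incubation: 1 hr, 37 C, 5% CO2. Read: fluorescence 540 ex/590 em, Rose Bengal sodium as red reference.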

Test [7] in a line: qHTS assay to test for compound auto fluorescence at 535 nm (green) in HepG2 cells (AID 720675).
The nature of test [8]: qHTS assay to test for compound auto fluorescence at 460 nm (blue) in HEK293 cells (AID 720678). Summed up:
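Cells were seeded and left to adhere for 4-5 hr at 37C. Compounds were then pin-transferred. After an overnight incubation at 37C under 5% CO2, intrinsic fluorescence at 405/460 nm was measured and referenced to triamterene.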

A short description of test [9]: qHTS assay to test for compound auto fluorescence at 590 nm (red) in HEK293 cells (AID 720679). Summed up:
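Each well held 2,000 HEK293 cells in medium containing 10% dialyzed FBS. Following 4-5 hr attachment at 37C, 23 nL test compound or DMSO was added; plates sat overnight, and red fluorescence (540/590nm) was recorded.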

Test [10] in a line: qHTS assay to test for compound auto fluorescence at 535 nm (green) in HEK293 cells (AID 720680).
Test [11] can be described thus: qHTS assay to test for compound auto fluorescence at 460 nm (blue) in HEK293 cell free culture (AID 720681). Summed up:
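Compounds were added to cell-free DMEM with 10% FBS and fluorescence read directly. The blue channel used 405 nm excitation and 460 nm emission, with triamterene as the reference fluorophore.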

A short description of test [12]: qHTS assay to test for compound auto fluorescence at 535 nm (green) in HEK293 cell free culture (AID 720682). Summed up: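 DMEM + 10% FBS, cell-free; cpd or DMSO pinned in; Ex485/Em535 read; output as fluorescein-equivalent signal.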
Test [13] is described as follows: qHTS assay to test for compound auto fluorescence at 590 nm (red) in HEK293 cell free culture (AID 720683). Summed up: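 Cell-free wells of DMEM with 10% FBS received compound, and intrinsic fluorescence was read at excitation/emission 540/590 nm. Values expressed as equivalence to Rose Bengal sodium.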
Test [14] can be described thus: qHTS assay to test for compound auto fluorescence at 590 nm (red) in HepG2 cell free culture (AID 720684). Summed up:
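Rose Bengal sodium served as the reference for red signal. Test compounds were dispensed into serum-containing MEM (10% FBS) without cells, and plates were read at 540/590 nm.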

A short description of test [15]: qHTS assay to test for compound auto fluorescence at 460 nm (blue) in HepG2 cell free culture (AID 720685). Summed up:
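Cell-free plates of MEM plus 10% FBS received 23 nL compound or DMSO vehicle; blue-channel (405/460 nm) intensity scored against triamterene as reference fluorophore.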

Test [16] in a line: qHTS assay to test for compound auto fluorescence at 535 nm (green) in HepG2 cell free culture (AID 720686).
Test [17] can be described thus: qHTS assay to test for compound auto fluorescence at 460 nm (blue) in HepG2 cells (AID 720687). Summed up: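 HepG2 cells in MEM with 10% FBS, attached overnight at 37 C, were exposed to compound or DMSO for 1 hr at 37 C, 5% CO2. Blue fluorescence was read at 405/460 nm, with triamterene as reference fluorophore.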
Test [18] has as its target Glucocorticoid receptor (Homo sapiens) (UniProt P04150). The test can be described thus: qHTS assay to identify small molecule agonists of the glucocorticoid receptor (GR) signaling pathway (AID 720691; active = well fitted activation curve with a large enough effect in the signal ratio in the repeat runs, not every such curve was filed as active; the % refers to the signal ratio). Summed up: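 Compounds in DMSO, alongside positive controls, were added to GR-bla HeLa reporter cells and incubated 18 h at 37 C; GRE-driven beta-lactamase was detected by fluorescence after 2 h with FRET substrate at room temperature.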

For test [19] the target is unchanged. The test can be described thus: qHTS assay to identify small molecule antagonists of the glucocorticoid receptor (GR) signaling pathway (AID 720692; active = well fitted inhibition curve with a large enough effect in the signal ratio in the repeat runs, not every such curve was filed as active; the % refers to the signal ratio). Summed up: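 In a 1536-well cell format, compounds were added 4 h after seeding GR-bla HeLa cells, together with dexamethasone at 5 nM final; reporter activity was measured by FRET-substrate fluorescence following 18 h at 37 C.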

The structures appear in SMILES notation. Values without a mark were called inactive. Inconclusive results are not listed. Active and inactive are the calls of the source. Unless noted, calls follow the shape of the dose curve; as a rule, active = well fitted curve in the direction sought with a large enough effect in the repeat runs; inconclusive = weak or mixed curves; inactive = no such curve, though single readings can be large; an effect the other way counts as inactive or inconclusive.

The record followed here is PubChem BioAssay (Tox21).

Chain of Glucocorticoid receptor (Homo sapiens) (P04150 whole entry, looked up): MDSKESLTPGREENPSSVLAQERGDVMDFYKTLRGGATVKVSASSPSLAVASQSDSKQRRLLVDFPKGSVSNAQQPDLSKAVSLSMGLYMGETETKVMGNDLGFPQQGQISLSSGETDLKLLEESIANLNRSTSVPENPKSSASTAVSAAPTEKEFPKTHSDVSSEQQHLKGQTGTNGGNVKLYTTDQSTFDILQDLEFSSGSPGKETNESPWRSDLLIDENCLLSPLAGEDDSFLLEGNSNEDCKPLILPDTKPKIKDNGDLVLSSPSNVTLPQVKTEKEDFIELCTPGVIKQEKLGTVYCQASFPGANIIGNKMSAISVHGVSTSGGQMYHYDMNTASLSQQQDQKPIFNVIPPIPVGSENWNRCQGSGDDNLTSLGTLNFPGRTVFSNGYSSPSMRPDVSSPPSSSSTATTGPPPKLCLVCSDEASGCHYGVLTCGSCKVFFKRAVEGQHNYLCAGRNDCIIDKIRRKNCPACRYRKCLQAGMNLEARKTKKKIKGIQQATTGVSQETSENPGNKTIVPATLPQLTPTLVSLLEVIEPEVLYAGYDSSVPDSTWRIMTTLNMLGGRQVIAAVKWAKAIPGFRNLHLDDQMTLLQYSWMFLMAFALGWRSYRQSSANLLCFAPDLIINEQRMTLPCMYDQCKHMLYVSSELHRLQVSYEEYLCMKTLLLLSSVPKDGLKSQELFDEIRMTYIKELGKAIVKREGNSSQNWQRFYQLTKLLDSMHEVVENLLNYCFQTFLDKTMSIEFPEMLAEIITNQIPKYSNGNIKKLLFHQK

Consider `COC(=O)CS`, for which the Potency entry in test [1], in test [2], in test [3], in test [4], in [5] and in [8] was “inactive” in each case. For the same compound, the Potency entry in test [11], in test [15] and in [17] was “inactive” each time. Moreover, the result in test [6], in [7], in test [9], in [10], in test [12] and in test [13] was inactive. For the same compound, the compound was called inactive in [14] and in test [16].

Consider `CC(=O)Oc1ccc([N+](=O)[O-])cc1CCl`, for which the Potency result in test [1], in test [2], in test [4], in test [8], in test [11] and in test [15] was “inactive” throughout. For the same compound, the Potency result in [17] was “inactive”. In addition, in test [5], the Potency is 54.5 µM (active). Besides, the call in [6], in test [7], in [9], in [10], in [12] and in [13] was inactive. Moreover, the call in [14] and in [16] was inactive.

With `O=C(O)CCCCCCCCCCCBr`, the Potency entry in test [1], in test [2], in test [3], in test [4], in test [8] and in test [11] was “inactive” in each case. Also, the Potency result in test [15], in [17], in test [18] and in test [19] was “inactive” each time. In addition, the result in [6], in test [7], in test [9], in [10] and in test [14] was inactive.

In the case of `CC(=O)OCC(=O)NCCCOc1cccc(CN2CCCCC2)c1`, the Potency result in test [1], in [2], in [4], in [5], in [8] and in [11] was “inactive” throughout. Also, the Potency result in [15] and in [17] was “inactive” each time. The compound was called inactive in test [6], in test [7], in test [10], in [12], in [13] and in [14]. Also, the result in [16] was inactive.

Take `CCOC(=O)c1ccc(C#Cc2ccc3c(c2)C(C)(C)CCS3)nc1`: the Potency entry in test [1], in test [2], in test [3] and in test [18] was “inactive” each time. Also, the Potency in test [5] was 29.8 µM (active). For the same compound, the compound was classed as inactive in test [6], in test [7], in test [9], in test [10], in test [13] and in test [14]. In addition, the compound was classed as inactive in test [16].

Take `CCC(C)COC(C)=O` (stereo not drawn): the Potency result in [1], in test [2], in test [4], in [5], in test [8] and in test [11] was “inactive” in each case. The Potency entry in test [17], in test [18] and in [19] was “inactive” throughout. In addition, the result in test [6], in test [7], in [9], in test [10], in [12] and in test [14] was inactive. For the same compound, in test [16], the result was inactive.

As for `CN1C[C@H](C(=O)N[C@]2(C)O[C@@]3(O)[C@@H]4CCCN4C(=O)[C@H](Cc4ccccc4)N3C2=O)C[C@@H]2c3cccc4[nH]cc(c34)C[C@H]21`, the Potency result in [1], in [2], in [4], in test [8], in test [11] and in test [15] was “inactive” in each case. Besides, the Potency entry in test [17], in [18] and in test [19] was “inactive” in each case. Besides, the result in test [6], in test [7], in [9], in test [10], in test [12] and in test [13] was inactive. Moreover, in test [14], the compound was classed as inactive.

In the case of `NNC(=O)CP(=O)(c1ccccc1)c1ccccc1`, the Potency result in [1], in test [2], in [3], in [4], in test [8] and in test [11] was “inactive” in each case. The Potency result in test [15], in test [17] and in test [18] was “inactive” each time. The call in [6], in [9], in [10], in [12], in [13] and in test [14] was inactive. Also, the call in test [16] was inactive.
